Test results as given in PubChem BioAssay AID687014 (The Scripps Research Institute Molecular Screening Center, 2013).
Among all 370,000 compounds or so, about 6,800 (1.8%) were called active. The full list was thinned out, with actives kept by preference. Unmarked numbers belong to inactive results.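 Rule for the calls: active = activation above a cutoff set at the mean of all screened compounds plus 3 SD (cut at about 10% in these data); inactive = the rest.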

What follows are compounds tested on Nuclear hormone receptor DAF-12 (Heterodera glycines), GAL4 fusion (assay: hgDAF-12 GAL4 fusion reporter activation – cell-based, luminescence, HEK293, UAS-luciferase, primary screen (AID 687014;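 note: 0% = DMSO wells and 100% = sodium butyrate wells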)). Conditions: HEK293 GAL4-hgDAF12 UAS-luciferase reporter, agonist luminescence; at 6.8 µM; stronger effect = higher value; normalized to butyrate control.

Structure (SMILES) | activation
CN1CCN(S(=O)(=O)c2ccc(NC(=O)c3ccco3)cc2)CC1 | 3.6%
O=C(O)c1cccc(N=NN2CCCCCC2)c1 | 12.7% (active)
Cc1ccc(Cn2cc(COC(=O)N(C)Cc3ccccc3)nn2)cc1 | 0.1%
CN(CC(=O)Nc1ccc(Cl)cc1)CC(=O)Nc1cccc2ccccc12 | 0.52%
Cc1nc2cc(NC(=O)Nc3cccc(F)c3)ccc2n1C | 14.2% (active)
CC(OC(=O)CNC(=O)c1ccco1)C(=O)Nc1ccc(Cl)cn1 (stereo not given) | 1.56%
CC(=O)Nc1ccc(OC[C@@H](O)CN2CCC(C(O)(c3ccccc3)c3ccccc3)CC2)cc1 | 2.46%
O=c1c(-c2ccccc2)coc2cc(O)ccc12 | 11.4% (active)
O=S1(=O)c2c(cccc2N2CCCC2)O[C@H](COCc2ccccc2)CN1C1CC1 | -1.8%
COCC(=O)N[C@@H]1C[C@@H]2O[C@@H](CO)CC[C@@H]2O[C@@H]1CCc1ccc(-c2ccccc2)cc1 | 2.02%
C[C@@H](NC(=O)c1ccccc1OCC(=O)Nc1ccc(I)cc1)C(=O)N(C)Cc1ccccc1 | -2.59%
Cc1cccc(N2O[C@H]3C=CC2CCCC3)n1 | -0.73%
O=C1NC[C@H](CCCCN2C[C@H](Cc3ccccc3)N(Cc3ccccc3)C(=O)C2=O)N(CCc2ccc(O)cc2)C1=O | 0.18%
COc1ccc(NC(=O)CC2COc3ccccc3O2)c(OC)c1 (stereo not given) | 1.72%
C[C@H]1[C@H](NC(=O)c2cccc(N(C)C)c2)CC[C@@]23CCCN2C(=O)CCC[C@@H]13 | 4.78%
O=C(/C=C/c1cnc2ccccc2n1)NC1CCCCCC1 | 11.9% (active)
CCN(CC)S(=O)(=O)c1cccc(NC(=O)c2ccc(S(=O)(=O)N3CCCC3)cc2)c1 | -4.53%
Cc1ccc(NC(=O)c2csc3c2CCCC3)cc1 | 23% (active)
COc1ccc(C2=Nc3cc(C)ccc3OC2)cc1 | 15.9% (active)
Cc1cc(O)cc(O)c1C(=O)Cc1cnn(-c2ccccc2)c1 | -1.43%
CC(C)n1c(O)c(N=Nc2ccccn2)c2ccccc21 | 1.77%
COc1ccc(/C=C/C(=O)OCC(=O)Nc2cccc(Oc3ccccc3)c2)c(OC)c1 | 2.49%
Cc1ccc(S(=O)(=O)NCCC(=O)Nc2cccc(S(N)(=O)=O)c2)cc1C | 1.82%

Structure (SMILES) | activation
COC(=O)C12C=C3CC(c4ccccc4)=C3C(=O)N1Cc1[nH]c3ccccc3c1C2 (stereo not given) | -0.17%
CCCCCN1CCCCC(NC(=O)C(C)CCC)C1=O (stereo not given) | 2.68%
CC(CNC(=O)c1ccc(Br)o1)NC(=O)c1ccc(Br)o1 (stereo not given) | -3.41%
Cc1ccc(C)c(-n2nnnc2SCC(=O)c2c(N)n(C)c(=O)n(C)c2=O)c1 | -2.28%
COc1cc(/C=N/Nc2nc3ccccc3s2)ccc1O | 15% (active)
O=C1CC(c2ccc3c(c2)OCO3)N=C2N(CC3CC3)C/C(=C/c3ccccc3)N12 (stereo not given) | -2.7%
Cc1cc2nc(-c3ccc(NC(=O)c4cccnc4)cc3)oc2cc1C | 10.8% (active)
O=C(CSc1nc2ccccc2s1)NN=Cc1ccc(O)cc1O | -1.39%
Fc1ccccc1OCCSc1nc2ccccc2o1 | 3.51%
COc1cccc(Cn2cc(COC(=O)Nc3ccc(F)cc3)nn2)c1 | -2.67%
CN[C@H]1C[C@H]2c3[nH]c4c(-c5ccccc5)cccc4c3CCN2C(=O)[C@H]1[C@H](C)O | -0.57%
C/C(=N\NC(=O)C(N)=O)c1ccc2c(c1)OCCO2 | 4.44%
COc1ccc(C(=O)N2CCCN(C)CC2)c(OC)c1 | -2.22%
COc1cccc(N(C)C(=O)[C@@H](C)[C@@H](O)c2ccc3ccccc3c2)c1 | -0.12%
CC(Sc1nnc(Cc2ccc([N+](=O)[O-])cc2)o1)C(N)=O (stereo not given) | -0.65%
CN1C(=O)C(Br)(Br)CC1c1cccnc1 (stereo not given) | 2.1%
CC(=O)Nc1nc2ncccn2c1-c1ccc(C(F)(F)F)cc1 | 0.34%
C=CCNc1nc(Nc2ccc(Cl)cc2)nc(OC)n1 | 2.81%
CCOc1ccc(-c2nnc(-c3ccco3)o2)cc1 | 13.6% (active)
N=c1c2c3c(sc2nc2n1CCCCC2)CCCC3 | 2.26%
C[C@H](C(=O)N(C)c1ccccc1)[C@@H](O)c1ccc(Cl)cc1 | 1.73%
Oc1cccc2cc(-c3ccncc3)cnc12 | 15.1% (active)
CC(=O)N1Cc2cc(C(=O)NCc3cccc(F)c3)nc(-c3cccc(C4=CCCC4)c3)c2[C@H]1CCO | -1.83%

Structure (SMILES) | activation
Cc1ccc(S(=O)(=O)N(C)c2ccc(OCC(=O)OCC(=O)N(CC#N)c3ccccc3)cc2)cc1 | -0.04%
CC(c1c[nH]c2ccccc12)c1c(-c2ccccc2)n(C)c2ccccc12 (stereo not given) | 0.36%
CC(NC(=O)C(=O)N/N=C/c1ccc(Cl)cc1)c1ccccc1 (stereo not given) | -4.35%
Cc1ccc(-c2noc(CNC(=O)c3ccoc3C)n2)cc1 | -0.34%
CC12CCC(C(=O)N3CCN(c4ncccn4)CC3)(c3nc4ccccc4nc31)C2(C)C (stereo not given) | -2.77%
Cc1cccc(OCC(=O)NC2CC(C)(C)NC(C)(C)C2)c1 | 0.72%
Cc1ccsc1C(=O)N/N=C/c1ccc([N+](=O)[O-])cc1 | 13.9% (active)
O=C(COCc1cc(-c2ccc3c(c2)OCO3)on1)N1CCN(c2cccc(Cl)c2)CC1 | 1.17%
CCC1([N+](=O)[O-])COC(c2ccc(C(C)C)cc2)OC1 (stereo not given) | 12.9% (active)
C=C(C)C1CC23C(=O)C4(C(=O)c5ccccc5)C[C@@]5(C)CCC(CC2C1(C)C)(C4=O)C35OC (stereo not given in full) | -0.57%
CC(=O)Nc1cccc(C(=O)OCC(=O)c2ccc3c(c2)OCO3)c1 | 17.4% (active)
CN(C(=O)CSc1nc(C2CC2)nc2ccccc12)c1nc(-c2ccccc2)cs1 | 0.14%
CCS(=O)(=O)c1ccc2oc(SCC(=O)N3c4ccccc4CC3C)nc2c1 (stereo not given) | -2.27%
CN(C)c1ccc(/C=N/NC(=O)c2ccc(Cn3cc(Br)cn3)o2)cc1 | 5.9%
CC(=O)Oc1ccc(C)cc1N1C(=O)c2ccc(C(=O)O)cc2C1=O | -2.04%
CCN(C(=O)CSc1cccc[n+]1[O-])c1ccccc1 | -0.46%
S=C(c1ccc(-c2ccccc2)o1)N1CCCCC1 | 19.9% (active)
COc1cccc(-c2cc3nc(NCCOc4ccccc4Cl)n(C)c(=O)c3s2)c1 | 0.22%
COc1cccc(C(=O)Nc2nnc(S(=O)(=O)N3CCOCC3)s2)c1 | 3.2%
O=C(CSc1cccc[n+]1[O-])NCCCc1ccccc1 | 1.17%
O=C(CCS(=O)(=O)c1ccccc1)Nc1ccc(Cl)c(Cl)c1 | 5%
CCc1ccc(CN2C(=O)c3ccccc3C2C(=O)NCC2CCCO2)cc1 (stereo not given) | 0.15%
COC(=O)C1=C(C)N(Cc2ccccc2C(F)(F)F)C(=NCc2ccc(OC)cc2)NC1c1cccc(C(F)(F)F)c1 (stereo not given) | -1.71%

Structure (SMILES) | activation
O=C(c1ccco1)N1CCN(C(=O)c2cc(-c3ccccc3F)no2)CC1 | 0.91%
O=C(COC(=O)/C=C/c1ccc2c(c1)OCO2)NC1CCS(=O)(=O)C1 (stereo not given) | -2.83%
Clc1ccc2nc(CSc3ccccc3)cn2c1 | 15.8% (active)
Cc1ccc(C(=O)N(Cc2ccccn2)CC2CCCO2)cc1 (stereo not given) | -3.33%
CCOC(=O)C1CSCCS(=O)(=O)N1Cc1ccc(Cl)cc1 (stereo not given) | -2.53%
Cc1nc(CNc2ncnc3ccc(-c4ccc5c(c4)OCO5)cc23)cs1 | 1.56%
COc1cccc(-c2cc(CNC(=O)[C@@H](Cc3ccccc3)NC(=O)[C@H]3O[C@@H](n4cnc(C(N)=O)n4)[C@H](O)[C@@H]3O)no2)c1 | 3.48%
CCOc1ccccc1/C=N/Nc1nc2ccccc2o1 | 10.6% (active)
FC(F)(F)c1cccc(NC(=S)OC2CCC23CCC(c2ccccc2)CC3)c1 (stereo not given) | 2.72%
O=C(Nc1cc(-c2nc3ncccc3o2)ccc1Cl)c1ccco1 | 2.36%
NN=C(NN=Cc1ccccc1)c1ccccc1 | 10.3%
COc1cccc(CNC(=O)[C@H]2CCCN2C(=O)[C@H]2CCCN2C(=O)c2cc(F)cc(F)c2)c1 | 0.08%
CC(=O)Nc1ccc(S(=O)(=O)NCC(=O)OCC(=O)c2ccc[nH]2)cc1 | -0.16%
C/C(=N\NC(=O)CSc1nc2ccccc2c(=O)n1-c1ccccc1C)c1cccs1 | -2.57%
CCOC(=O)[C@]12CCCCC/C=C\1N(Cc1ccc(OC)cc1)C(=O)[C@H]2CC(=O)NCCCN1CCCC1=O | 3.26%
CN(C)CC(=O)N[C@@H]1C[C@@H]2O[C@H](CO)CC[C@@H]2O[C@@H]1CCc1ccc(C#Cc2ccccc2)cc1 | -6.4%
Brc1ccc(-c2nnc(-c3ccccc3)o2)o1 | 11.2% (active)
COC(=O)[C@H](CC(C)C)NS(=O)(=O)c1c(F)cccc1F | -0.44%
Cc1ccnc(Nc2nc3ccccc3s2)n1 | 21.9% (active)
COc1cc2c(cc1OC)/C(=C/C(=O)c1ccc(NC(C)=O)cc1)NCC2 | 0.96%
COCCCNC(=O)C[C@H]1C[C@@]2(C(=O)OC)C(=C[C@H](C(C)(C)C)O[C@@H]2C)N(Cc2ccc3c(c2)OCO3)C1=O | 1.15%
